# Assay results reported in the OligoGym collection.
# Target: TRPM3
# Test: pooled miR-30 sensor sort-seq; sequence = guide strand
# Conditions: shRNA
# Note: reference of the scale not given here.
row,Sequence,sensor-assay potency score (higher = more potent)
1,TTGTACAATTCCTCTAGTCTGG,-0.181
2,TTTGTCTTTCATATTGACCGAA,-0.0309
3,TTATTTTACCATCCTCTCGGGT,-0.671
4,TAAAATGCTCTTTCTATCCAGG,-0.366
5,AATGTCGTCAACCATGTCGTTC,-1.05
6,TTGTTCTTGAACTCCAAGCTGA,-0.171

# Target: TRPM6
# Test: as above
# Conditions: shRNA
row,Sequence,sensor-assay potency score (higher = more potent)
1,TAGAACTCATAGACTTTCCTGG,0.494
2,TTGAGTGTTGTGAGCTTGCTGA,-0.408
3,TAATTCTTCAACTCTTCTGAGG,-0.79
4,TGTTCTTTTGACTTCTTCCTTG,0.00322
5,TTGTATTGTAGAGCTCTTCCAG,-0.0378
6,TAAAACTATGACTCCTAGCGAA,-0.766
7,TTGTTGTTGTTATACTTCCGGA,-0.714
8,TAAATGTAACAGATGATCCAGT,0.213
9,TATGTTATCACAGAGTTCCTGG,0.658
10,TTGAGTAATTCTTCAACTCTTC,-0.179
11,TATAGATCAATTTTTGAGCAGC,-0.262
12,TAAGTGAGCAATAGGCTCGTGC,-0.42
